# In PubChem BioAssay:
# Activity calls are given as the source filed them. Unless noted, no stated cut-off is given here; in the data, active means inhibition above about 80%; inactive means the rest.
# Columns and labels:
# [1] = LFS_MB_P medulloblastoma growth inhibition, cell-based, chromothripsis tumors, cisplatin or BGB combos (AID 1671449); details: LFS_MB_P medulloblastoma cells;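 further: cells exposed for 96 hours; 0% = vehicle DMSO and 100% = killing by high DMSO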
# [2] = HDN33 neuroblastoma growth inhibition, cell-based, chromothripsis tumors, cisplatin or BGB combos (AID 1671450); details: HDN33 neuroblastoma cells, stronger effect = higher value;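 further: cells exposed to compound for four days; 0% = vehicle DMSO and 100% = cell killing by high DMSO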
# [3] = ICB984 medulloblastoma cell growth inhibition, synergistic combos for chromothripsis tumors, cisplatin or BGB combos (AID 1671451; call rule not given here;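 further: cells exposed for 96 hours before readout; 0% = vehicle DMSO and 100% = killing by high DMSO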); details: ICB984 medulloblastoma cells, drug combinations, stronger effect = higher value
# [4] = LFS_MB_1R medulloblastoma cell growth inhibition, synergistic combos for chromothripsis tumors, cisplatin or BGB combos (AID 1671452); details: LFS_MB_1R medulloblastoma cells, stronger effect = higher value;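 further: cells exposed for 96 hours before readout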
# [5] = HTB85 osteosarcoma cell growth inhibition, synergistic combos for chromothripsis tumors, BGB or cisplatin IC20 combos (AID 1671453); details: HTB85 osteosarcoma cells, drug combinations, stronger effect = higher value;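 further: cells exposed for 96 hours before readout; 0% = vehicle DMSO and 100% = high DMSO killing control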
# [6] = CRL2098 osteosarcoma cell growth inhibition, synergistic combos for chromothripsis tumors, BGB or cisplatin IC20 combos (AID 1671454); details: CRL2098 osteosarcoma cells, drug combinations, stronger effect = higher value;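 further: cells exposed for 96 h before readout; 0% = vehicle DMSO and 100% = killing by high DMSO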
# [7] = HD-MB03 medulloblastoma cell growth inhibition, synergistic combos for chromothripsis tumors, BGB or cisplatin IC20 combos (AID 1671455; in the data active means inhibition above about 83%;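 further: 0% = vehicle DMSO and 100% = high DMSO as cytotoxic control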); details: HD-MB03 medulloblastoma cells, stronger effect = higher value
# [8] = UWB1.289 ovarian carcinoma cell growth inhibition, synergistic combos for chromothripsis tumors, BGB or cisplatin combos (AID 1671456); details: UWB1.289 ovarian carcinoma cells, stronger effect = higher value;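 further: cells exposed to compound for four days; 0% = vehicle DMSO and 100% = killing by high DMSO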
# [9] = LFS_MB_2R medulloblastoma cell growth inhibition, synergistic combos for chromothripsis tumors, cisplatin combos (AID 1671457); details: LFS_MB_2R medulloblastoma cells, stronger effect = higher value;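 further: cells exposed to compound for four days before readout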
# [10] = MDA-MB-436 breast carcinoma cell growth inhibition, synergistic combos for chromothripsis tumors, BGB or cisplatin combos (AID 1671458; call rule not given here;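 further: cells exposed for 96 hours; 0% = vehicle DMSO and 100% = killing by high DMSO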); details: MDA-MB-436 breast carcinoma growth inhibition, drug combinations, stronger effect = higher value
# [11] = UWB1.289_BRCA1 ovarian cancer growth, cell-based, BGB or cisplatin combinations (AID 1671459); details: UWB1.289 BRCA1 ovarian carcinoma, drug combinations, stronger effect = higher value
# [12] = human astrocyte viability loss, single and combined drugs, cytotoxicity control for chromothriptic childhood tumor combination screen, cell-based, BGB or cisplatin IC20 combos (AID 1671460); details: Human astrocytes, drug combinations, stronger effect = higher value;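 further: cells exposed to compounds for 96 hours before viability readout; 0% = vehicle and 100% = killing control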
# [13] = growth inhibition of BT084 medulloblastoma cells, cell-based, ICGC_MB145, cisplatin and BGB IC40 combos (AID 1671461); details: drug combinations, stronger effect = higher value;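 further: cells exposed to drugs for 96 hours; 0% = vehicle DMSO and 100% = high DMSO full killing control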
# [14] = growth inhibition of RCMB18 medulloblastoma cells, cell-based, cisplatin and BGB IC40 combos (AID 1671462); details: stronger effect = higher value;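 further: cells exposed to compound for four days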
# [15] = growth inhibition of CRL1545 osteosarcoma cells, cell-based, cisplatin and BGB IC20 combos (AID 1671464); details: stronger effect = higher value;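 further: cells exposed to compound for 96 hours before readout; 0% = vehicle DMSO and 100% = high DMSO killing control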
# [16] = measured here: combination with BGB IC40, at 0.05 µM
# [17] = measured here: with BGB IC20 combination, at 0.5 µM
# [18] = measured here: with cisplatin IC20 combination, at 0.5 µM
# [19] = measured here: combination with cisplatin, at 0.5 µM
# [20] = measured here: combination with cisplatin, at 5 µM
compound,measurement,setting,value
CO[C@H]1/C=C/O[C@@]2(C)Oc3c(C)c(O)c4c(O)c(c5c(c4c3C2=O)=NC2(CCN(CC(C)C)CC2)N=5)NC(=O)/C(C)=C\C=C\[C@H](C)[C@H](O)[C@@H](C)[C@@H](O)[C@@H](C)[C@H](OC(C)=O)[C@@H]1C,inhibition,"[1]; at 0.5 µM, stronger effect = higher value",6.6% (inactive)
same,inhibition,"[1]; measured here: combination with BGB IC20, at 0.005 µM",-30.2%
same,inhibition,"[1]; measured here: combination with BGB IC40, at 0.005 µM",-46.5%
same,inhibition,[1]; [16],-18.6%
same,inhibition,"[1]; measured here: combination with cisplatin, at 0.5 µM, stronger effect = higher value",63%
same,inhibition,"[1]; measured here: combination with cisplatin, at 5 µM, stronger effect = higher value",-0.387%
same,inhibition,"[2]; BGB combo, at 5 µM",-22.5%
same,inhibition,[2]; at 0.5 µM,1.4% (inactive)
same,inhibition,"[2]; cisplatin combo, at 5 µM",-9.76%
same,inhibition,[2]; [17],-13.2%
same,inhibition,[2]; [18],8.47%
same,inhibition,"[2]; single agent, at 5 µM",11%
same,inhibition,"[3]; BGB IC20 combo, at 0.005 µM",3.39%
same,inhibition,"[3]; BGB IC40 combo, at 0.005 µM",6.3%
same,inhibition,"[3]; BGB IC40 combo, at 0.05 µM",12%
same,inhibition,[3]; at 0.5 µM,-8.24% (inactive)
same,inhibition,"[3]; cisplatin combo, at 0.05 µM",7.56%
same,inhibition,"[3]; cisplatin combo, at 0.5 µM",-8.29%
same,inhibition,"[3]; cisplatin combo, at 5 µM",0.667%
same,inhibition,"[3]; measured here: 5 uM single agent, at 5 µM",-5.87%
same,inhibition,[4]; at 0.5 µM,-1.23% (inactive)
same,inhibition,[4]; [16],-1.35%
same,inhibition,[4]; [19],1.03%
same,inhibition,[4]; [20],-6.05%
same,inhibition,[5]; at 0.5 µM,5.7% (inactive)
same,inhibition,"[5]; measured here: with BGB IC20, at 0.5 µM",19%
same,inhibition,"[5]; measured here: with BGB IC20, at 5 µM",26.5%
same,inhibition,"[5]; measured here: with cisplatin IC20, at 0.5 µM",-4.7%
same,inhibition,"[5]; measured here: with cisplatin IC20, at 5 µM",9.84%
same,inhibition,"[5]; single agent, at 5 µM",14.9%
same,inhibition,[6]; at 0.5 µM,1.32% (inactive)
same,inhibition,"[6]; measured here: combination with BGB at IC20, at 0.5 µM",-21.2%
same,inhibition,"[6]; measured here: combination with cisplatin at IC20, at 0.5 µM",29.4%
same,inhibition,[7]; at 0.5 µM,5.15% (inactive)
same,inhibition,"[7]; measured here: combo with BGB at IC20, at 0.5 µM",7.14%
same,inhibition,"[7]; measured here: combo with cisplatin at IC20, at 0.5 µM",3.29%
same,inhibition,[8]; at 0.5 µM,1.18% (inactive)
same,inhibition,"[8]; measured here: inhibition with BGB combination, at 0.05 µM",4.24%
same,inhibition,"[8]; measured here: inhibition with cisplatin combination, at 0.05 µM",-0.452%
same,inhibition,[9]; at 0.5 µM,1.7% (inactive)
same,inhibition,[9]; [19],13.1%
same,inhibition,[9]; [20],18.7%
same,inhibition,[10]; at 0.5 µM,0.36% (inactive)
same,inhibition,"[10]; measured here: BGB combination, at 0.5 µM",1.73%
same,inhibition,"[10]; measured here: BGB combination, at 5 µM",-12.5%
same,inhibition,"[10]; measured here: cisplatin combination, at 0.5 µM",-2.44%
same,inhibition,"[10]; measured here: cisplatin combination, at 5 µM",-1.97%
same,inhibition,"[11]; BGB combination, concentration series, at 5 µM",-1.95%
same,inhibition,[11]; at 0.5 µM,1.5% (inactive)
same,inhibition,"[11]; cisplatin combination, concentration series, at 5 µM",4.45%
same,inhibition,[12]; at 0.5 µM,-10.5% (inactive)
same,inhibition,"[12]; measured here: combo with BGB IC20, at 0.5 µM",-5.38%
same,inhibition,"[12]; measured here: combo with cisplatin IC20, at 0.5 µM",-10.5%
same,inhibition,[13]; at 0.5 µM,0.406% (inactive)
same,inhibition,"[13]; cisplatin combination, at 0.5 µM",-4.06%
same,inhibition,"[13]; cisplatin combination, at 5 µM",-22.6%
same,inhibition,"[13]; measured here: BGB IC40 combination 0.05 uM, at 0.05 µM",-14.2%
same,inhibition,"[13]; single agent, at 5 µM",14.2%
same,inhibition,[14]; at 0.5 µM,-2.39% (inactive)
same,inhibition,"[14]; cisplatin combo, at 5 µM",17.1%
same,inhibition,"[14]; measured here: BGB IC40 combination, at 0.05 µM",-17.4%
same,inhibition,[14]; [19],-9.55%
same,inhibition,"[14]; single agent, at 5 µM",16.6%
same,inhibition,[15]; at 0.5 µM,7.88% (inactive)
same,inhibition,[15]; [17],-2.39%
same,inhibition,[15]; [18],11.6%
same,inhibition,"[15]; single agent, at 0.05 µM",4.52%
same,inhibition,"[15]; single agent, at 5 µM",-19.7%
